RECQ1 inh: qHTS Assay for Inhibitors of RecQ-Like Dna Helicase 1 (RECQ1); hit rate 0.54% among 240,000; RECQ1 DNA unwinding, red fluorescence kinetic read; Potency, µM (top dose mostly 57.3 µM), without a hit: at the top dose activity, negative = inhibition, usual class: inhibitors; AID 2549, 2010; ATP-dependent DNA helicase Q1 (Homo sapiens), P46063;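 note: plate controls were vehicle for no effect and no enzyme for full effect; nearly all actives have a fitted effect of over 30% in size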
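RECQ1T1 50 nM; forked duplex (20 bp + 30-nt ss tails) 200 nM, ATP 2 mM final; pH 8.0, 2 mM MgCl2, 2.5 ug/ml poly(dI-dC); 15 min compound preincubation; discontinuous kinetic read over 2 h at RT.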
FEN1 inhibitor: qHTS Assay for the Inhibitors of Human Flap endonuclease 1 (FEN1); Recombinant FEN1 flap cleavage, fluorescence, 15 min; Potency, µM (highest dose often 114 µM), for the others: top-dose activity change, negative = inhibition, most hits filed as inhibitors; hit rate 0.35% among 390,000; AID 588795, 2011; note: nearly all actives have a fitted effect of over 65% in size
Target sequence (P39748 whole entry, looked up): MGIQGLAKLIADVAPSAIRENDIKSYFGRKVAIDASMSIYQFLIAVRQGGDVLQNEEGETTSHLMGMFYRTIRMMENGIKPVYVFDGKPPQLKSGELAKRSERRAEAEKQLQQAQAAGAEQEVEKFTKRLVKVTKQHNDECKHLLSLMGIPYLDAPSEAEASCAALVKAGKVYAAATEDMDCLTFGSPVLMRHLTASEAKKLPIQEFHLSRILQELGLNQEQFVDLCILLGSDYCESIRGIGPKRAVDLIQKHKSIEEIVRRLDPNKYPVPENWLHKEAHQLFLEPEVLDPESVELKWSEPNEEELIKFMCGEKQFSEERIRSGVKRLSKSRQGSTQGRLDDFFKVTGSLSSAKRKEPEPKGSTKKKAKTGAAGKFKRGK
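FEN1 at 10 nM, compound pretreatment for 15 min (room temperature), 50 nM final substrate to initiate; endpoint reads at 0 and 15 min; DMSO-only plates used as vehicle background.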
BLM inh: qHTS Assay for Inhibitors of Bloom's syndrome helicase (BLM); recombinant BLM DNA unwinding, fluorescence dequenching; AID 2528, 2010; hit rate 0.2% among 350,000; RecQ-like DNA helicase BLM (Homo sapiens), P54132; Potency, µM (highest dose often 56.1 µM), for inactives: at the highest dose activity change, negative = inhibition, most hits filed as inhibitors;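 note: plate controls were vehicle for no effect and no enzyme for full effect; nearly all actives have a fitted effect of over 35% in size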
APEX1 inh: qHTS Assay for Inhibitors of the Human Apurinic/apyrimidinic Endonuclease 1 (APE1); hit rate 0.35% among 350,000; AID 2517, 2012; recombinant APE1, TAMRA/BHQ-2 abasic DNA cleavage fluorescence; Potency, µM (highest dose often 65.8 µM), without a hit: top-dose activity change, negative = inhibition, actives largely listed as inhibitors;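 note: plate controls were vehicle for no effect and reference inhibitor for full effect; nearly all actives have a fitted effect of over 55% in size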
Target sequence (P27695 whole entry, looked up): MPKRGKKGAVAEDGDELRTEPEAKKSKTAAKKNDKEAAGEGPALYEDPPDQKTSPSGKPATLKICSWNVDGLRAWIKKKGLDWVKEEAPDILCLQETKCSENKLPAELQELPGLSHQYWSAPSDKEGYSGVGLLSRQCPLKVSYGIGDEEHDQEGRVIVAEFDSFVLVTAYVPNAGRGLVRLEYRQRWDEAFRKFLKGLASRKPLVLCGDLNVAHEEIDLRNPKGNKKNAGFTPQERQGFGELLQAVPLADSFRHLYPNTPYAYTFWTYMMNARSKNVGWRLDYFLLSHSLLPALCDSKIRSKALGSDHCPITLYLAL
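0.75 nM APE1 + cpd, 15 min RT; start w/ 50 nM TAMRA/BHQ-2 THF-abasic dsDNA; kinetic fluor 525/598 nm ×3 reads @60 s; Δ(read3−read1); normalized to DMSO and NSC13755 control wells.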
TDP1 block: qHTS Assay for Inhibitors of Tyrosyl-DNA Phosphodiesterase (TDP1). hit rate 0.28% among 350,000. recombinant TDP1, AlphaScreen DNA substrate cleavage. Potency, µM (titrated, usually from 130 µM), for the others: top-dose activity change, negative = inhibition, most hits filed as inhibitors; note: nearly all actives have a fitted effect of over 40% in size
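Signal: AlphaScreen proximity between streptavidin donor and anti-FITC acceptor beads on intact substrate. Reaction: Tdp1 1 nM, substrate 15 nM final, 5 min RT after 15 min compound preincubation.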
* hit, by the source's call; i = inactive; ? = inconclusive; · = not tested or not shown; ! = repeats disagree; [ ] = another dose, or the depositor's remark. Sampled rows, rich in hits. Any-hit rate of the full collection: about 0.92%. Calls come from the whole dose curve; as a rule, active = well fitted curve in the direction sought with a large enough effect; inconclusive = small, poorly fitted or top-dose-only effect, or another doubt; inactive = no such curve, though single readings can be large; an effect the other way counts as inactive or inconclusive. Unless noted, % is set by controls: 0 for no effect and ±100 for the full control effect; potency is the fitted concentration of half-maximal effect.

SMILES | RECQ1 inh | FEN1 inhibitor | BLM inh | APEX1 inh | TDP1 block
CC(=O)NN1C(=O)/C(=C\c2ccc(Br)o2)SC1=S | -3% | -14% | 5% | ? | -5%
Cc1ccc(CNc2cccc(N3CCCCC3)c2)cc1 | · | · | · | 13% | ·
C=C[C@@]1(C)CC[C@H](O)[C@H]2C(=O)CCC[C@@H]21 | -6% | · | 2% | 10% | 8%
COc1cc2c(NC3CCN(C)CC3)nc(N3CCCN(C)CC3)nc2cc1OCCCN(C)C | · | 22µM* | · | · | ·
COc1ccccc1Nc1cc2ccccc2c(=O)[nH]1 | · | · | · | · | 2%
NC(=O)C(=CNc1nc(-c2ccc(Cl)c(Cl)c2)cs1)C(N)=O | 3.5µM* | · | ? | 0.63µM* | 6%
CN(C)CCP(=O)(c1ccccc1)c1ccccc1 | 22% | 14% | -2% | 0% | 5%
N=c1c(S(=O)(=O)c2ccccc2)cc2c(=O)n3ccccc3nc2n1Cc1ccco1 | -19% | -11% | 7.1µM* | -1% | 1%
O=C(Nc1cc(Cl)cc(Cl)c1)c1cc(S(=O)(=O)N2CCC3(CC2)OCCO3)ccc1F | · | -3% | -9% | · | 3%
CCOc1nc(N=C(N)N)nc2c(C)cccc12 | 28% | 45µM* | 65% | ? | -2%
CN(C)CCOc1ncnc2c1oc1ccccc12 | 12% | 5% | 8% | -3% | 2%
COc1cccc(/C=N\NC(=O)c2ccc(Cn3cc(Br)c([N+](=O)[O-])n3)o2)c1O | 6% | -13% | 32µM* | 4% | 0%
COc1ccc(CCCCCCOCc2ccccc2)cc1 | · | 4% | · | -13% | 20µM*
Cc1cc(C)c2c(CC(=O)Nc3ccccc3C(F)(F)F)coc2c1 | · | -5% | 4% | · | 6%
Cc1ccc(-c2nc3ccccc3nc2-c2ccccc2)cc1 | · | 2% | -8% | -8% | 79µM*
CS(=O)(=O)c1ccc2nc(NC(=O)c3cccc(NS(=O)(=O)c4ccc(F)c(F)c4)c3)sc2c1 | -5% | -9% | -2% | 8% | 5%
COc1cc(NS(=O)(=O)c2ccc([N+](=O)[O-])cc2)c2ncccc2c1 | i | · | -6% | -5% | 24%
O=C(CCN1C(=O)S/C(=C\C=C\c2ccccc2)C1=O)Nc1ccc(O)cc1 | · | -2% | -7% | 19% | 0%
O=Nc1c(-c2c(O)[nH]c3cc(Br)ccc23)[nH]c2ccccc12 | 28µM* | -1% | -16% | -11% | 24%[56.1 µM]
O=C(O)c1cn(-c2ccc(F)cc2)c2cc(N3CCNCC3)c(F)cc2c1=O | -2% | 45µM* | 30% | -5% | 7%[56.1 µM]
Cc1cc(NS(=O)(=O)c2ccc(NC(=O)c3cc(-c4cccnc4)nc4ccc(Cl)cc34)cc2)no1 | -2% | ? | 0% | -5% | 2%
O=C(CCNS(=O)(=O)c1cccc(Cl)c1)OCC(=O)N1CCN(C(=O)c2ccco2)CC1 | · | -1% | · | -32% | -5%[56.1 µM]
Cc1cc(-c2ccc(N=Nc3ccc4c(S(=O)(=O)O)cc(S(=O)(=O)O)c(N)c4c3O)c(C)c2)ccc1N=Nc1ccc2c(S(=O)(=O)O)cc(S(=O)(=O)O)c(N)c2c1O | 8.9µM* | · | 11µM*! | 2.5µM* | 24%[56.1 µM]
CCOC(=O)/C=C/C(=O)OCC(=O)Nc1ccc(Cl)cn1 | 2% | -14% | -7% | 25% | -1%
COc1ccc(CN(Cc2ccccc2)S(=O)(=O)c2ccccc2)cc1COc1ccc(NC(C)=O)cc1 | · | · | · | · | 1%
SMILES | RECQ1 inh | FEN1 inhibitor | BLM inh | APEX1 inh | TDP1 block
Cc1cc(C)c2c(c1)NC(C(=O)O)C1CC=CC21 (configuration not stated) | · | 45µM* | -7% | -17% | -9%
Nc1c(N=Nc2ccc([N+](=O)[O-])cc2)c(S(=O)(=O)O)cc2cc(S(=O)(=O)O)c(/C=C/c3ccccc3)c(O)c12 | · | 11µM* | · | · | ·
Cc1ccc(-c2nnc(-c3cccc4ccccc34)o2)cc1 | · | 3% | · | · | ·
CC(C)c1ccc(S(=O)(=O)/N=C2/C=C(Sc3ncn[nH]3)C(=O)c3ccccc32)cc1 | 0% | 79µM* | 10µM* | 4% | 7%
N#Cc1nc(N(c2ccccc2)c2ccccc2)nc(-n2cccc2)n1 | · | -8% | · | · | 3%
O=C(O)CN(CC(=O)O)CC1=CC2C(=CC1=O)Oc1cc(O)c(CN(CC(=O)O)CC(=O)O)cc1C21OC(=O)c2ccccc21 (configuration not stated) | · | · | · | 13µM* | ·
O=C(N/N=C/c1cc(Br)c(Br)o1)c1ccc2c(c1)OCCO2 | ? | -22% | 3% | 32µM* | 1%
CC1=C(CCC(=O)O)c2cc3nc(cc4[nH]c(cc5[nH]c(cc1n2)c(C)c5C(C)O)c(C)c4C(C)O)C(C)=C3CCC(=O)O (configuration not stated) | -24% | · | -8% | ? | 16µM*
CC(C)S(=O)(=O)C1=NSC2=NC(=O)/C(=C\c3ccc(-c4cccc(C(=O)O)c4)o3)C(=N)N21 | 8% | 22µM* | -4% | -4% | 2%
COC(=O)C[C@](O)(CCCC(C)(C)O)C(=O)O[C@@H]1C(OC)=CC23CCCN2CCc2cc4c(cc2[C@H]13)OCO4 (some centres not stated) | · | · | · | -6% | ·
O=C(NCC(c1cccs1)S(=O)(=O)c1cccs1)c1cccc(F)c1 (configuration not stated) | · | -16% | 3% | · | 3%
Cc1cccc(C(=O)OC2CCN(C)CC2)c1 | -3% | -1% | -4% | 0% | 0%
O=[N+]([O-])c1ccc(C=Nc2ccc(Cl)c([N+](=O)[O-])c2)s1 | ? | · | -1% | ? | -3%
O=C(c1ccc(=O)oc1)N1CCOCC1 | -10% | 32µM* | 49% | 14µM* | ·
CCC[N+](C)(C)c1ccc(/C=C/c2ccnc3ccccc23)cc1 | · | 32µM* | · | · | ·
Cc1cc(C)c2c(c1)C1C=CCC1C(C(=O)O)N2 (configuration not stated) | · | 22µM* | · | · | -8%
CCCc1nc2sc3c(SCC(=O)NCc4ccco4)ncnc3c2c2c1CCC2 | ? | ? | ? | ? | 20µM*
COc1ccc(Cl)cc1NC(=O)CSc1ccc(-c2sc(C)nc2C)nn1 | · | -6% | -5% | · | -8%
CO/N=C(\C(=O)N[C@@H]1C(=O)N2C(C(=O)OCOC(=O)C(C)(C)C)=C(/C=C\c3scnc3C)CS[C@H]12)c1csc(N)n1 | · | · | · | -3% | ·
O=C(c1ccc(=O)oc1)N1CCCc2ccccc21 | ? | 56µM* | ? | 32µM* | 18µM*
C=C1C(=O)O[C@H]2[C@H]1CC/C(C)=C\CC[C@@]1(C)O[C@@H]21 | · | · | · | 2%[21 µM] | ·
N#CC1(C#N)C(c2ccccc2)OC23CCCCC2C1(C#N)C(=N)O3 (configuration not stated) | 13µM* | -7% | -5% | -2% | -2%
CC(=O)Nc1ccccc1OC1=N[S+](=O)([O-])c2ccccc21 | · | · | · | · | 0%
O=C1N/C(=C\c2ccc(O)cc2)C(=O)c2ccccc21 | i | -15% | 32µM* | ? | 10%
C=C(C)C(=O)Nc1cccc(C2=NOC3(C2)C[C@@H](C(N)=O)N(C(=O)/C(C)=C/C)C3)c1 (some centres not stated) | 18µM* | -20% | -1% | -10% | ·
